# High-throughput results as filed in PubChem.
# PriA SSB inh: inhibitors of Klebsiella pneumoniae PriA binding to SSB C-terminal tail. AlphaScreen SSBct-PriA binding, biotinylated peptide. inhibition, % at 33 µM. 0.6% of 430,000 active. AID 1272365; in the data active = inhibition mostly above about 37%, no sharp cut-off; inactive = mostly below about 20%;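 note: plate controls were negative control peptide for no effect and reference peptide for full effect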
# BoNT-F LC inh: BoNT F light chain protease inhibition. Multiplex microsphere protease cleavage assay, flow cytometry. inhibition, % at 10 µM. 0.22% of 360,000 active. AID 588497; in the data active = inhibition above about 35%, passing the limit was not always enough; inconclusive = no clear call, values can overlap the other calls; note: plate controls were buffer without enzyme for full effect and enzyme alone for no effect
# Autofluor counter: counter-screen for toxin protease inhibitors: compound fluorescence; compound autofluorescence counterscreen, microsphere flow cytometry; stronger effect = higher value; fluorescence intensity (concentration not given with the values); 3.1% of 360,000 active; AID 624483; in the data active = fluorescence intensity above about 16000; inconclusive = no clear call, values can overlap the other calls
# Anthrax LF prot: anthrax lethal factor protease inhibition | multiplex microsphere protease cleavage assay, LF | P15917 | 0.12% of 360,000 active | inhibition, % at 10 µM; note: plate controls were buffer without enzyme for full effect and enzyme alone for no effect
# Target sequence (P15917 whole entry, looked up): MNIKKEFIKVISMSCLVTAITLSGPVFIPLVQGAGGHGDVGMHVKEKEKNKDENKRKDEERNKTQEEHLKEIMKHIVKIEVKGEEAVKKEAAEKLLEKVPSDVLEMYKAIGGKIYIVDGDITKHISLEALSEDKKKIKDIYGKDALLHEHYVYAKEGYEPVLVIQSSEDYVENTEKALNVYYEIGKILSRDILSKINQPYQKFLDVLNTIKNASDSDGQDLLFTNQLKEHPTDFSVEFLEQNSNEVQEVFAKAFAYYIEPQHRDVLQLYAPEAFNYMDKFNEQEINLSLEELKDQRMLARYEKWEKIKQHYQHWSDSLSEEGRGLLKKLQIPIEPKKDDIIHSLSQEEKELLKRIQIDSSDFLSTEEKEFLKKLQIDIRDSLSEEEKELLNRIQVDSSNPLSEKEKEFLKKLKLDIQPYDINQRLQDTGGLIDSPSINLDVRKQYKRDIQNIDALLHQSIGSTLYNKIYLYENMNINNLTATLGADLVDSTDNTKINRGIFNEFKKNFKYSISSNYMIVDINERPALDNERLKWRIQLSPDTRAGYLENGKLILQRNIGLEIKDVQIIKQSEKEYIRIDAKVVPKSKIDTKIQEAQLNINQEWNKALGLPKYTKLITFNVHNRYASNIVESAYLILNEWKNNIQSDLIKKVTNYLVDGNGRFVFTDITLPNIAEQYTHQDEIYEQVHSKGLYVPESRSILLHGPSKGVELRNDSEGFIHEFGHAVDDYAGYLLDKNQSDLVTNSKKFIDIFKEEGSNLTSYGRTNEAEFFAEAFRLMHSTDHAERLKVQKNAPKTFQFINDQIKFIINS
# BoNT-A LC inh2: blocks Botulinum neurotoxin A light chain protease. multiplex microsphere protease substrate cleavage, flow cytometry. inhibition, % at 10 µM. 0.17% of 360,000 active; note: plate controls were buffer without enzyme for full effect and enzyme alone for no effect
# * hit, by the source's call; u = inconclusive; x = no result given; ! = repeats disagree. Shown are actives, neighbours in structure and some others; about 3.1% of the full set was active somewhere. Cut-off read from the data, not from the text of the source, unless noted: active = inhibition above about 30%; inconclusive = no clear call, values can overlap the other calls; inactive = below that.
SMILES,PriA SSB inh,BoNT-F LC inh,Autofluor counter,Anthrax LF prot,BoNT-A LC inh2
CC(=O)Nc1ccc(S(=O)(=O)NC2(C(F)(F)F)NC(=O)N(C3CCCCC3)C2=O)cc1 (stereo unspecified),-8.3,-0.5,23390*,-4.7,u
Cc1ccc(N2CCC(C(=O)N[C@@H](C)c3ccccc3)CC2)nn1,-13.0,x,x,x,x
CC(C)S(=O)(=O)c1cccc(C(=O)Nc2nc(-c3ccncc3)cs2)c1,5.0,x,x,x,x
CCOC(=O)c1ccc(NC(=O)c2ccc(CSc3ncccn3)cc2)cc1,-8.0,x,x,x,x
Nc1ncnc(Nc2ccc(S(N)(=O)=O)cc2)c1[N+](=O)[O-],-1.0,x,x,x,x
COC(=O)Nc1ccc(S(=O)(=O)Nc2cccc3ccccc23)cc1,-6.8,0.0,21995*,-8.9,u
CC(Oc1ccccc1)C(=O)NCCn1ncc2c(=O)n(Cc3ccccc3F)cnc21 (stereo unspecified),3.0,x,x,x,x
CCn1c(SCC(=O)Nc2cccc(SC)c2)nc2ccsc2c1=O,-12.0,x,x,x,x
CCOc1ccccc1NC(=O)C1CC2CCCC(C1)C2=O (stereo unspecified),-5.7,-5.7,23703*,-3.5,-2.9
O=c1c2ccccc2[se]n1-c1ccccc1,29.8,38.3*,7730,3.6,81.1*
COc1ccc(C2=Nn3c(nnc3-c3ccncc3)SC2)cc1,-2.2,-3.4,u,u,u
CSC1=C(C#N)C(c2ccc(Cl)cc2)C2=C(CC(C)(C)CC2=O)N1 (stereo unspecified),-1.6,-3.1,23927*,-6.4,-2.0
O=C(Nc1ccccc1-c1ccccc1)C1CCCN(c2ncccn2)C1 (stereo unspecified),-6.4,-2.0,16368*,-2.5,-0.2
COc1cc(OC)c(OC)cc1C=NN(C)c1ccccc1,72.6*,x,x,x,x
Cc1nc(SCC(=O)N2CCOCC2)c2cc(-c3ccccc3)sc2n1,-7.0,x,x,x,x
Cc1ccc2nc(NC(=O)Cc3cn(Cc4ccc(F)cc4)c4ccccc34)sc2c1,-13.0,x,x,x,x
CCN1CCN(c2nc(-c3ccccn3)nc3ccccc23)CC1,-7.8,-11.8,24768*,-1.6,-5.5
CCn1c(CSc2nc3ccccc3s2)nnc1SCC(N)=O,-6.0,-2.8,20063*,-0.3,-1.8
O=C(NCc1cccnc1-c1ccsc1)[C@@H]1CC=CCC1,-14.0,x,x,x,x
CCN(CC)C(=O)Oc1ccc2ccccc2c1Cl,-28.3,-7.2,2249,-0.4,0.2
CC(=O)C12CCCCC1CC1C3CC(C)C4(O)CC(=O)CCC4(C)C3CCC12C (stereo unspecified),2.8,35.2*,3351,10.5,1.1
CC1CCN(c2cc(NC(=O)Cc3ccc(Br)cc3)ncn2)CC1,-11.0,x,x,x,x
COc1ccc(C2=Nn3c(nnc3-c3ccco3)SC2)cc1,-5.5,-8.6,17209*,-5.3,-2.9
CSc1cccc(NC(=O)C2CC(=O)N(c3ccccc3)C2)c1 (stereo unspecified),-5.0,x,x,x,x
Nc1cccc[n+]1Cc1cn2ccccc2n1,12.0,x,x,x,x
SMILES,PriA SSB inh,BoNT-F LC inh,Autofluor counter,Anthrax LF prot,BoNT-A LC inh2
CC1(C)OC2OC(C(=O)NC(CCC(=O)OCc3ccccc3)C(=O)OCc3ccccc3)C3OC(C)(C)OC3C2O1 (stereo unspecified),-1.0,x,x,x,x
CC(=O)C1=C(C)N=C(SCC(=O)Nc2nccs2)C(C#N)[C@H]1c1ccc(Cl)cc1 (stereo partly specified),-3.0,x,x,x,x
CCN(CC(=O)Nc1c(F)cccc1F)C(=O)C1Cc2ccccc2CN1S(=O)(=O)CC (stereo unspecified),-2.0,-70.7,16229*,-10.8,-49.0
COc1ccc(Cl)c2sc(NC(=O)CS(=O)(=O)c3ccc(C)cc3)nc12,-3.0,x,x,x,x
CC1CCCN(S(=O)(=O)c2ccc(S(=O)(=O)N3CCCN(Cc4ccccc4)C3)cc2)C1 (stereo unspecified),3.4,5.0,10633,-5.2,0.6
O=c1c(O)c(-c2cccs2)oc2ccc(Cl)cc12,-12.5,15.9,9623,32.3*,34.8*
O=C(Nc1ccc(Cl)c(Cl)c1)c1csc(-c2ccccc2)n1,-13.7,-2.6,16273*,-3.0,-0.1
CCOC(=O)N1CCN(c2cc(=O)n(-c3ccc(Cl)cc3)c(=O)[nH]2)CC1,-9.0,x,x,x,x
O=C(C1CC(c2ccc(F)cc2)=NO1)N1CCCCC1 (stereo unspecified),-12.4,0.6,22237*,-1.3,-0.3
COc1ccc(CNC(=O)c2cc(-c3ccco3)on2)cc1,-16.8,2.9,20809*,0.8,1.7
COc1ccc(-c2cn3c(C)c(C(=O)N(Cc4ccccc4)c4ccccc4)sc3n2)cc1,12.0,x,x,x,x
CCn1c(-c2cccnc2Cl)nc2cc(Cl)c(Cl)cc21,-7.6,-0.1,23561*,-1.6,u
CCOC(=O)c1c(-c2ccccc2)oc2ccc(O)c(CN3CCCC3)c12,-3.0,-6.8,17165*,-4.2,-1.6
COC1=CC(=Cc2c(N)n3cc(C)sc3nc2=O)C=CC1=O,-12.3,x,x,x,x
COc1ccc(Nc2nc(N)nc(C(F)(F)F)n2)c(OC)c1,-1.8,6.1,17527*,-8.7,5.5
COc1cccc(CNC(=O)CSc2ncc(-c3ccc(Br)cc3)o2)c1,9.0,x,x,x,x
O=C(NCc1cncc(-c2ccsc2)c1)c1ccc2c(c1)OCO2,-3.0,x,x,x,x
CCOC(=O)c1c(/N=C/c2c(O)n(-c3ccccc3F)c(=S)[nH]c2=O)sc2c1CCCC2,x,24.2,3294,56.2*,57.4*
COc1ccc(-c2cnc(SCC(=O)Nc3nc(C)cs3)n2Cc2ccco2)cc1,30.0*,x,x,x,x
Cc1ccc(Nc2ccc(NS(=O)(=O)c3ccccc3)cc2)nn1,-2.0,x,x,x,x
O=[N+]([O-])c1ccccc1Nc1ccccc1[N+](=O)[O-],0.5,-4.3,4187,-2.0,-0.5
COCCNC(=O)C1(c2cccs2)CCCC1,-7.0,x,x,x,x
O=C(NCc1ccc(Cl)cc1)C(=O)NCC1CCN(c2nc3ccccc3s2)CC1,-8.0,x,x,x,x
Cc1cccc(OCc2nnc(SCC(=O)N3CCCC3)n2C)c1,-5.9,4.0,16407*,-0.5,0.5
COc1cccc(CC(=O)Nc2ccc(Cn3cnc(C(=O)NCc4ccccc4Cl)c3)cc2)c1,-2.0,x,x,x,x
SMILES,PriA SSB inh,BoNT-F LC inh,Autofluor counter,Anthrax LF prot,BoNT-A LC inh2
CC(=O)Nc1ccc(S(=O)(=O)NC2(C(F)(F)F)NC(=O)N(c3ccc(C)cc3)C2=O)cc1 (stereo unspecified),-10.5,-4.2,4616,-1.9,0.6
O=C(CC1NCCNC1=O)OCCc1ccccc1 (stereo unspecified),-5.0,x,x,x,x
CSc1ccc(CCC(=O)NCc2cccnc2-c2cccs2)cc1,-1.0,x,x,x,x
COc1ccc(NC(=O)CSc2nnc(-c3cccnc3)o2)cc1,-16.8,8.7,21010*,-0.7,5.2
COc1ccc(NC(=O)CSc2nc(N)c(NC(=O)c3ccc(C)cc3)c(=O)[nH]2)c(OC)c1,-14.0,x,x,x,x
Nc1c(NCCN2CCOCC2)c2ccccc2oc1=O,-7.0,2.3,3228,-5.0,0.0
O=C(NCc1nnnn1-c1cccc(F)c1)c1ccccc1C(F)(F)F,-8.0,x,x,x,x
CC(C)(C)c1ccc(C(=O)Nn2c(CCC(=O)O)ccc2-c2cccs2)cc1,-2.1,-0.5,17160*,-1.4,-2.4
CCN(CC)Cc1cc(Nc2c3ccccc3nc3c4ccccc4n(C)c23)cc(CN(CC)CC)c1O,50.8*,-46.8,2580,-21.4,0.4
C=CCNCCCCOc1ccc(C)cc1[N+](=O)[O-],0.5,7.6,4187,1.9,0.8
COc1ccc(O)c(C2NC(CC(C)C)(C(=O)O)C3C(=O)N(Cc4ccccc4)C(=O)C23)c1 (stereo unspecified),2.9,-0.9,16430*,-2.0,-0.6
O=C(COc1ccc(F)cc1)NCCS(=O)(=O)N1CCN(c2cccc(Cl)c2)CC1,5.0,x,x,x,x
CCOC(=O)c1cc(C)n(Cc2ccc(OCC)c(OC)c2)c1C,33.8,10.5,17147*,-16.3,9.6
CC(=O)N1CCN(c2ccc(NCc3ccc4c(c3)OCO4)cc2)CC1,28.3,-67.2,4138,-7.9,1.9
O=C(c1ccc(Br)cc1)C1CCc2occc2C1=O (stereo unspecified),-8.2,3.1,22206*,0.5,1.0
Cc1c(NC(=NS(=O)(=O)c2cc([N+](=O)[O-])ccc2Cl)c2ccccc2)c(=O)n(-c2ccccc2)n1C,4.4,x,x,x,x
CC1=C(C(=O)OC(C)C)C(c2ccc(F)cc2)NC(=O)N1 (stereo unspecified),-7.1,-2.3,16191*,-0.1,-0.1
COC(=O)C1=C(C)Nc2ncnn2C1c1ccccn1 (stereo unspecified),-9.6,1.5,21583*,0.8,1.9
